Source: PubChem BioAssay (NCATS)
Several values for one entry are separate records, joined by “and”; a condition that tells them apart may be missing. Equal entries are not always repeated. Records with an inconclusive call do not appear. The source holds several records for some structures; these can differ, active in one and inactive in another. Activity calls are given as the source filed them. Unless noted, calls come from the whole dose curve; as a rule, active = well fitted curve in the direction sought with a large enough effect; inconclusive = small, poorly fitted or top-dose-only effect, or another doubt; inactive = no such curve, though single readings can be large; an effect the other way counts as inactive or inconclusive.

How the values were obtained:
CAOV3 = experiment: Primary qHTS to identify gynecologic anti-cancer compounds using libraries of approved drugs and bioactive compounds (AID 1345084); conditions: Gynecologic cancer cell panel viability, ATPlite luminescence, 48 h; series mostly up to 57.5 µM; note: nearly all actives have a fitted effect of over 55% in size; note: potency is the fitted concentration of half-maximal effect
Method in brief: (§1)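 Cells, 1,000 per well, plated 16 h, then exposed 48 h at 37 C to compounds. Viability by ATPlite luminescence after 15 min at room temperature.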

CASKI = experiment: as above; conditions: Gynecologic cancer cell panel viability, ATPlite luminescence, 48 h; series mostly up to 57.5 µM
Method in brief: as §1

Es-2 = experiment: as above; conditions: Gynecologic cancer cell panel viability, ATPlite luminescence, 48 h; series mostly up to 57.5 µM
Method in brief: as §1

HeLa = experiment: as above; conditions: Gynecologic cancer cell panel viability, ATPlite luminescence, 48 h; series mostly up to 57.5 µM
Method in brief: as §1

Hek293T = experiment: as above; conditions: Gynecologic cancer cell panel viability, ATPlite luminescence, 48 h, control line for the selectivity index; series mostly up to 57.5 µM
Method in brief: as §1

JEG-3 = experiment: as above; conditions: Gynecologic cancer cell panel viability, ATPlite luminescence, 48 h; series mostly up to 57.5 µM
Method in brief: as §1

OV90 = experiment: as above; conditions: Gynecologic cancer cell panel viability, ATPlite luminescence, 48 h; series mostly up to 57.5 µM
Method in brief: as §1

PA-1 = experiment: as above; conditions: Gynecologic cancer cell panel viability, ATPlite luminescence, 48 h; series mostly up to 57.5 µM
Method in brief: as §1

SKOV3 = experiment: as above; conditions: Gynecologic cancer cell panel viability, ATPlite luminescence, 48 h; series mostly up to 57.5 µM
Method in brief: as §1

Tov-21-G = experiment: as above; conditions: Gynecologic cancer cell panel viability, ATPlite luminescence, 48 h; series mostly up to 57.5 µM
Method in brief: as §1

Tov112D = experiment: as above; conditions: Gynecologic cancer cell panel viability, ATPlite luminescence, 48 h; series mostly up to 57.5 µM
Method in brief: as §1

[1] = Drug repurposing screens with cells derived from glioblastoma tumor samples (AID 1345199); conditions: GBM patient neurospheres viability, ATP luminescence, 48 h; note: nearly all actives have a fitted effect of over 40% in size; note: potency is the fitted concentration of half-maximal effect; for activity, negative = cell killing: % is set by controls: 0 for no effect and ±100 for the full control effect
Method in brief: (§2)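 Four patient lines of CD133+ GBM neurospheres were screened at several concentrations; hits were retested in those lines plus three slower-growing GBM lines, using 48-hour treatment and ATP-based viability.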

[2] = biological target: Nuclear receptor subfamily 1 group I member 2 (Rattus norvegicus) (UniProt Q9R1A7); experiment: qHTS assay for small molecule activators of the rat pregnane X receptor (rPXR) signaling pathway (AID 651751; call rule not given here; note: 0% is about no effect); conditions: rPXR reporter cells, luciferase (One-Glo), 24 h
Nuclear receptor subfamily 1 group I member 2 (Rattus norvegicus), sequence (Q9R1A7 whole entry, looked up): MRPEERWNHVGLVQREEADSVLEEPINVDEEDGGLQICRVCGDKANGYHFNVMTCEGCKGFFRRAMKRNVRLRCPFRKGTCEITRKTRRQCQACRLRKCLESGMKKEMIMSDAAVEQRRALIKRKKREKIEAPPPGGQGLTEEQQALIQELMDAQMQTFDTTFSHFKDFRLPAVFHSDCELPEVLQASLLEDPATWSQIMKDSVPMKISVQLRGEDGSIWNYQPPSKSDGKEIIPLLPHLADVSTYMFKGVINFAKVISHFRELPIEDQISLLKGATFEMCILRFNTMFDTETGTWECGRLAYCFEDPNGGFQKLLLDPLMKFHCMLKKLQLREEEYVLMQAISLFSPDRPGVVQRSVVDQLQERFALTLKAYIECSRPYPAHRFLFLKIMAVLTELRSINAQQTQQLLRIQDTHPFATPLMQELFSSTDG

astro = experiment: Drug repurposing screens with cells derived from glioblastoma tumor samples (AID 1345199); conditions: viability, ATP luminescence, 48 h; series mostly up to 45.9 µM; note: nearly all actives have a fitted effect of over 40% in size; note: potency is the fitted concentration of half-maximal effect; for activity, negative = cell killing: % is set by controls: 0 for no effect and ±100 for the full control effect
Method in brief: as §2

[3] = qHTS assay for small molecule activators of the human pregnane X receptor (PXR) signaling pathway (AID 720659; call rule not given here; note: 0% is about no effect)
[4] = at 45.9 µM (top of the series), tumour line B
[5] = at 45.9 µM (top of the series), tumour line D
[6] = at 46.1 µM (top of the series), tumour line C
[7] = at 91.6 µM (top of the series), tumour line B
[8] = at 91.6 µM (top of the series), tumour line D
[9] = at 99.2 µM (top of the series), tumour line C
[10] = at 46 µM (top of the series), tumour line A
[11] = at 20 µM (top of the series), tumour line C
[12] = at 21.2 µM (top of the series), tumour line D

O=C(/C=C/c1ccccc1)NCCO
inactive: Potency (CAOV3) | Potency (CASKI) | Potency (Es-2) | Potency (HeLa) | Potency (Hek293T) | Potency (JEG-3) | Potency (OV90) | Potency (PA-1) | Potency (SKOV3) | Potency (Tov-21-G) | Potency (Tov112D) | activity, negative = cell killing [1, 4] -16.2% | activity, negative = cell killing [1, 5] -5.87% | activity, negative = cell killing [1, 6] -18.2%

O=C(O)CC1CC(c2ccccc2)=NO1 (centres undefined)
inactive: Potency (CAOV3) | Potency (CASKI) | Potency (Es-2) | Potency (HeLa) | Potency (Hek293T) | Potency (JEG-3) | Potency (OV90) | Potency (PA-1) | Potency (SKOV3) | Potency (Tov-21-G) | Potency (Tov112D)

CCCOC(=O)c1ccc(O)cc1
active: Potency ([1]; tumour line A) 35.5 µM
inactive: Potency (CAOV3) | Potency (CASKI) | Potency (Es-2) | Potency (HeLa) | Potency (Hek293T) | Potency (JEG-3) | Potency (OV90) | Potency (PA-1) | Potency (SKOV3) | Potency (Tov-21-G) | Potency (Tov112D) | activity, negative = cell killing [1, 4] -2.89% | activity, negative = cell killing [1, 5] -17.2% | activity, negative = cell killing [1, 6] -7.69% | activity, negative = cell killing [1, 7] -21% | activity, negative = cell killing [1, 8] -29.2% | activity, negative = cell killing [1, 9] -27.8% | max response [2] -2.03% and 0.0614% and -3.63%

Cc1onc(-c2c(F)cccc2Cl)c1C(=O)N[C@@H]1C(=O)N2[C@@H]1SC(C)(C)[C@@H]2C(=O)O
inactive: Potency (CAOV3) | Potency (CASKI) | Potency (Es-2) | Potency (HeLa) | Potency (Hek293T) | Potency (JEG-3) | Potency (OV90) | Potency (PA-1) | Potency (SKOV3) | Potency (Tov-21-G) | Potency (Tov112D) | activity, negative = cell killing [1, 4] -10.7% and -14.2% | activity, negative = cell killing [1, 5] 14.3% and -22.2% | activity, negative = cell killing [1, 10] -14.1% and -18% | activity, negative = cell killing [1, 6] 9.01% and 7.31% | Potency (astro)

CO[C@@]1(NC(=O)Cc2cccs2)C(=O)N2C(C(=O)O)=C(COC(N)=O)CS[C@@H]21
inactive: Potency (CAOV3) | Potency (CASKI) | Potency (Es-2) | Potency (HeLa) | Potency (Hek293T) | Potency (JEG-3) | Potency (OV90) | Potency (PA-1) | Potency (SKOV3) | Potency (Tov-21-G) | Potency (Tov112D) | activity, negative = cell killing [1, 4] 3.39% and 0.545% | activity, negative = cell killing [1, 5] -2.17% and -11.4% | activity, negative = cell killing [1, 6] -9.41% and -2.11%

C[N+]1(C)[C@@H]2CC(OC(=O)[C@H](CO)c3ccccc3)C[C@H]1[C@@H]1O[C@@H]12 (some centres undefined)
inactive: Potency (CAOV3) | Potency (CASKI) | Potency (Es-2) | Potency (HeLa) | Potency (Hek293T) | Potency (JEG-3) | Potency (OV90) | Potency (PA-1) | Potency (SKOV3) | Potency (Tov-21-G) | Potency (Tov112D)

CCC1C(=O)OCC1Cc1cncn1C (centres undefined)
inactive: Potency (CAOV3) | Potency (CASKI) | Potency (Es-2) | Potency (HeLa) | Potency (Hek293T) | Potency (JEG-3) | Potency (OV90) | Potency (PA-1) | Potency (SKOV3) | Potency (Tov-21-G) | Potency (Tov112D) | activity, negative = cell killing [1, 4] -2.95% | activity, negative = cell killing [1, 5] -8.25% | activity, negative = cell killing [1, 10] -25.3% | activity, negative = cell killing [1, 6] -11.8%

CC1(C)[C@@H](O)CC[C@]2(C)[C@H]3C(=O)C=C4[C@@H]5C[C@@](C)(C(=O)O)CC[C@]5(C)CC[C@@]4(C)[C@]3(C)CC[C@@H]12
inactive: Potency (CAOV3) | Potency (CASKI) | Potency (Es-2) | Potency (HeLa) | Potency (Hek293T) | Potency (JEG-3) | Potency (OV90) | Potency (PA-1) | Potency (Tov-21-G) | Potency (Tov112D) | activity, negative = cell killing [1, 4] -26.1% and -10.2% | activity, negative = cell killing [1, 5] 9.17% and -11.9% | activity, negative = cell killing [1, 6] -0.581% and -19.2%
active: Potency (SKOV3) 3.16 µM

COC(=O)[C@H]1[C@H]2C[C@@H]3c4[nH]c5cc(OC)ccc5c4CCN3C[C@H]2C[C@@H](OC(=O)/C=C/c2cc(OC)c(OC)c(OC)c2)[C@@H]1OC
active: Potency ([1]; tumour line A) 10 µM
inactive: Potency (CAOV3) | Potency (CASKI) | Potency (Es-2) | Potency (HeLa) | Potency (Hek293T) | Potency (JEG-3) | Potency (OV90) | Potency (PA-1) | Potency (SKOV3) | Potency (Tov-21-G) | Potency (Tov112D) | activity, negative = cell killing [1, 11] -5.29% | activity, negative = cell killing [1, 12] -21.8% | Potency (astro)

COc1ccc(-c2cc(=S)ss2)cc1
inactive: Potency (CAOV3) | Potency (CASKI) | Potency (Es-2) | Potency (HeLa) | Potency (Hek293T) | Potency (JEG-3) | Potency (OV90) | Potency (PA-1) | Potency (SKOV3) | Potency (Tov-21-G) | Potency (Tov112D) | activity, negative = cell killing [1, 4] -21.5% | activity, negative = cell killing [1, 5] -22.3% | activity, negative = cell killing [1, 6] -27.4% | Potency (astro)

O=C(O)c1ccccc1Nc1cccc(C(F)(F)F)c1
inactive: Potency (CAOV3) | Potency (CASKI) | Potency (Es-2) | Potency (HeLa) | Potency (Hek293T) | Potency (JEG-3) | Potency (OV90) | Potency (PA-1) | Potency (Tov-21-G) | Potency (Tov112D) | activity, negative = cell killing [1, 4] -9.13% | activity, negative = cell killing [1, 5] -1.02% | activity, negative = cell killing [1, 10] -4.14% | activity, negative = cell killing [1, 6] -6.5% | max response [2] 1.7% | outcome [3]

NCCO
inactive: Potency (CAOV3) | Potency (CASKI) | Potency (Es-2) | Potency (HeLa) | Potency (Hek293T) | Potency (JEG-3) | Potency (OV90) | Potency (PA-1) | Potency (Tov-21-G) | Potency (Tov112D) | activity, negative = cell killing [1, 7] -4.71% | activity, negative = cell killing [1, 8] -21.3% | activity, negative = cell killing [1, 9] -29.9% | Potency (astro) | max response [2] -4.55% | outcome [3]

COc1cc(/C=C/C(=O)N2CCN(CC(=O)N3CCCC3)CC2)cc(OC)c1OC
inactive: Potency (CAOV3) | Potency (CASKI) | Potency (Es-2) | Potency (HeLa) | Potency (Hek293T) | Potency (JEG-3) | Potency (OV90) | Potency (PA-1) | Potency (Tov-21-G) | Potency (Tov112D) | activity, negative = cell killing [1, 4] -11% | activity, negative = cell killing [1, 5] -1.45% | activity, negative = cell killing [1, 10] -40.7% | activity, negative = cell killing [1, 6] -18.6%

CC(C(=O)O)c1ccc(C(=O)c2ccccc2)s1 (centres undefined)
inactive: Potency (CAOV3) | Potency (CASKI) | Potency (Es-2) | Potency (HeLa) | Potency (Hek293T) | Potency (JEG-3) | Potency (OV90) | Potency (PA-1) | Potency (Tov-21-G) | Potency (Tov112D) | activity, negative = cell killing [1, 11] -11.8% | activity, negative = cell killing ([1]; at 21.2 µM (top of the series), tumour line B) -9.92% | activity, negative = cell killing [1, 12] 4.8% | Potency (astro)
